Hits are enriched below; roughly 0.35% of the tested compounds scored in any of these assays.
B2AR arrestin: qHTS assay of beta-arrestin-biased ligands of beta2-adrenergic receptor | actives 0.02% (n = 330,000) | AID 492947, 2010 | Beta-2 adrenergic receptor (Homo sapiens), P07550 | beta-arrestin recruitment to beta2AR, cell-based reporter | Potency, µM (series often up to 46.1 µM), for inactives: at the top dose activation, hits mostly activators;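 also: 0% = DMSO controls and full agonism = EC100 isoproterenol or metaproterenol; nearly all actives have a fitted effect of over 65% in size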
Target sequence (P07550 whole entry, looked up): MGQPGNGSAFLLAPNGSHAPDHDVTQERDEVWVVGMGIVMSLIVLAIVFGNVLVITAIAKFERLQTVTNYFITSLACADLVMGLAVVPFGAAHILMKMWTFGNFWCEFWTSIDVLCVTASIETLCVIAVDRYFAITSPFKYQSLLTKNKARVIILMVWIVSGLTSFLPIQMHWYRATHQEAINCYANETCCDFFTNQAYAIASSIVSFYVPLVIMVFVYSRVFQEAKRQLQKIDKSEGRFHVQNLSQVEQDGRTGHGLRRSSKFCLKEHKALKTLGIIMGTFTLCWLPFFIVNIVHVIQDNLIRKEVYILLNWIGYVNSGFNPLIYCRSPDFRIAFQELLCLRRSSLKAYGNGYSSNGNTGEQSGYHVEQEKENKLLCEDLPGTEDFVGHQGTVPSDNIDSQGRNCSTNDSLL
GLS inh: qHTS for Inhibitors of Glutaminase (GLS). GLS enzymatic activity, qHTS titration. Potency, µM (series often up to 45.5 µM), for inactives: at the highest dose activity change, negative = inhibition, most hits filed as inhibitors. actives 0.21% (n = 410,000)
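hKGA; 45 mM KH2PO4 pH 8.2 + 0.02% Tween-20; cpd via pin tool; 1 mM Gln soln; GluOx/HRP/Amplex Red; RT 30 min; fluor. t0 & final.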
Chronic BCR inh: qHTS Assay to Find Inhibitors of Chronic Active B-Cell Receptor Signaling; ABC-DLBCL IkBa-CBG/CBR reporter, luminescence ratio, 4 h; Potency, µM (highest dose often 46.1 µM), without a hit: top-dose activity change, negative = inhibition, hits mostly inhibitors; actives 0.05% (n = 340,000); AID 493014, 2011; active = well fitted inhibition curve with a large enough effect in the signal ratio, with a control signal flat, not every such curve was filed as active; inconclusive = small, poorly fitted or top-dose-only effect, or effect the other way, or a change in a side signal; the % refers to the signal ratio;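 also: plate controls were basal doxycycline-induced cells for no effect and cells given 10 µM MG132 for full effect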
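Concentration-response series (up to 46 uM) were applied to TMD8 dual-reporter cells for 4 h at 37C with doxycycline. Green/red ratio, after filter-overlap correction, defined %Activity; red signal alone was normalised to basal cells and zero luminescence.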
Apoferritin bind: qHTS Assay for Identification of Novel General Anesthetics | Ferritin light chain (Equus caballus), P02791 | apoferritin/1-aminoanthracene competitive binding, fluorescence | Potency, µM (top dose mostly 77.5 µM), for inactives: at the highest dose activity change, negative = displacement, most hits filed as inhibitors | actives 0.074% (n = 350,000); also: nearly all actives have a fitted effect of over 20% in size
Target sequence (P02791 2-175 limits assumed): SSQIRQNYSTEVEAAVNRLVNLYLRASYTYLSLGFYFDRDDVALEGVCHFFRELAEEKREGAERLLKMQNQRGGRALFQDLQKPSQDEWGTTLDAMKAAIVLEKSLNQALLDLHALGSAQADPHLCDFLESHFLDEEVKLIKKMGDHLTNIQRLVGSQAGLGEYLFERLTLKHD
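Horse-spleen apoferritin (10 uM) in 50% saturated 1-aminoanthracene in PBS was incubated 10 min at room temperature with compound. Fluorescence (ex 380, em 535 nm) was normalized to free and bound 1-AMA, with concentration-response fitted by a four-parameter Hill equation.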
MBNL1 CUG block: qHTS Assay for Inhibitors of MBNL1-poly(CUG) RNA binding | Muscleblind-like protein 1 (Homo sapiens), Q9NR56 | TR-FRET MBNL1-His/biotin-(CUG)12 binding, 665/545 ratio | Potency, µM (top dose mostly 57.5 µM), without a hit: at the top dose activity change, negative = inhibition, hits mostly inhibitors | actives 0.036% (n = 280,000); active = well fitted inhibition curve with a large enough effect in the signal ratio, with a control signal flat, not every such curve was filed as active; inconclusive = small, poorly fitted or top-dose-only effect, or effect the other way, or a change in a side signal; inactive = no such curve, though single readings can be large or run the other way; the % refers to the signal ratio
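Compound titration spanned 92 nM–58 uM against the MBNL1-His/biotin-(CUG)12 complex. After 60 min at room temperature with 5 nM streptavidin-XL665 and 0.055 ng/ul terbium anti-His, ratiometric 665/545 nm emission (Ex 340 nm) normalized to controls.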
Numbers without * were called inactive; u = inconclusive; x = not tested or not shown; [ ] = remark or other dose. Unless noted, calls follow the shape of the dose curve; as a rule, active = well fitted curve in the direction sought with a large enough effect; inconclusive = small, poorly fitted or top-dose-only effect, or another doubt; inactive = no such curve, though single readings can be large; an effect the other way counts as inactive or inconclusive. Unless noted, % is scaled to controls: 0 for no effect and ±100 for the full control effect; potency is read from the fitted curve at half-maximal effect.

SMILES | B2AR arrestin | GLS inh | Chronic BCR inh | Apoferritin bind | MBNL1 CUG block
C=C1c2cccc(O)c2C(=O)C2C(=O)[C@]3(O)C(=O)C(C(N)=O)C(=O)[C@@H](N(C)C)[C@@H]3[C@@H](O)[C@H]12 (stereo partly specified) | -0.9% | 8.91µM* | -0.1% | x | x
Oc1ccccc1Nc1ccccn1 | -0.3% | 12.6µM* | 0.1% | -6.7% | 6.2%
COc1ccccc1CNC(=O)CCC1N=C2c3ccccc3N=C(SCC(N)=O)N2C1=O (stereo unspecified) | x | -6.6% | 22.5% | -2.1% | x
N#C/C(=N\Nc1ccccc1)C(N)=S | -0.7% | 11.2µM* | u | -8.7% | u
Cc1cc(SCC(=O)N/N=C/c2ccc(O)c(O)c2)c(C)cc1Br | 0.3% | 60.4% | u | 22.4µM* | 2.5%
O=S(=O)(Nc1ccc2c(c1)CCC2)c1cccs1 | -0.9% | 27.6% | 3.8% | 11.2µM* | -1.6%
Cc1ccc(Cn2c(C)c3cnn(CC(=O)N4CCN(c5ccc(F)cc5)CC4)c(=O)c3c2C)cc1 | x | -0.3% | x | 0.1% | x
CCOC(=O)c1ccc(OCCN2C[C@H](O)[C@@H](O)[C@H](O)[C@H]2CO)cc1 | x | -2.9% | x | x | x
COc1cc(C2Nc3cccc4cccc(c34)N2)ccc1O | -0.4% | 11.2µM* | 8.2% | -19.8% | 9.3%
N#Cc1c(Sc2ncc(C(F)(F)F)cc2Cl)nsc1C/C=N\OCc1ccccc1Br | -0.2% | 3.8% | 9.1% | 14.1µM* | -13.5%
Cc1onc(-c2c(F)cccc2Cl)c1C(=O)N[C@@H]1C(=O)N2C(C(=O)O)C(C)(C)S[C@H]12 (stereo partly specified) | -0.2% | 11.2µM* | -3.9% | x | x
Cc1ccc(-n2ncc(C(=O)NCCc3c[nH]c4ccccc34)c2C2CCN(C(=O)OC(C)(C)C)CC2)cc1C | x | -12.7% | x | -1.8% | x
CN1OC2C(=O)N(c3ccccc3)C(=O)C2C1c1ccc(F)cc1 (stereo unspecified) | 0.1% | -1.3% | u | 31.6µM* | 5.1%
Cc1cccc(OCCCn2ccnc2)c1 | 0.1% | 0.3% | 10.0% | 8.1% | -9.7%
CCC(CC)C(=O)c1c[nH]c(C(=O)NN)c1 | -0.2% | 12.5% | 22.4µM* | -16.6% | -4.6%
Cc1c(C)c2c(c(C)c1OC(=O)CCC(=O)OCCO)CC[C@](C)(CCC[C@H](C)CCC[C@H](C)CCCC(C)C)O2 | x | -1.6% | x | x | x
CCC(=O)N1CCc2cc(S(=O)(=O)CCC(=O)Nc3cc(Cl)ccc3OC)ccc21 | x | 9.8% | x | -5.8% | x
Cn1c(=O)n(Cc2ccccc2Cl)c(=O)c2c1[nH]c(=S)n2C | 0.3% | 14.1µM* | -1.3% | 0.3% | -7.1%
O=C1C2ON(c3ccccc3)C(c3ccccc3F)C2C(=O)N1c1ccccc1 (stereo unspecified) | 0.0% | 2.5% | 1.4% | -9.6% | 5.3%
N#Cc1c[nH]n2c(NC3CCCC3)c(-c3ccc(Br)cc3)nc12 | x | -15.7% | x | -5.3% | x
O=S(=O)(NCc1ccccc1)c1ccc(NC(=S)NCc2ccco2)cc1 | -0.5% | 9.5% | -12.8% | 8.91µM* | -1.2%
O=C(Nc1cc(NC(=O)c2ccccc2Cl)ccc1Cl)c1ccccc1 | x | 2.0% | x | -6.0% | x
CC(=O)Nc1ccc(Oc2cc(C#N)c(C#N)cc2N2CCOCC2)cc1 | 0.2% | 4.9% | 20.6µM* | -8.0% | 6.1%
CC1(C)C(=O)OC(C(=O)c2ccccc2)C(C)(C)C1=O (stereo unspecified) | -0.9% | 6.3% | 1.7% | 8.91µM* | 4.9%
Cc1ccc(NC(=O)C2CCC(CNS(=O)(=O)c3ccc4c(c3)CCCC(=O)N4)CC2)cc1F (stereo unspecified) | x | -3.9% | x | 4.4% | x
SMILES | B2AR arrestin | GLS inh | Chronic BCR inh | Apoferritin bind | MBNL1 CUG block
COc1ccc(Nc2nnc(-c3ccc(O)cc3)c3ccccc23)cc1C(N)=O | 0.2% | 7.94µM* | u | -7.0% | u
O=P(O)(O)OC[C@@H](O)CO | x | 0.8% | x | x | x
O=C(CCC1N=C2c3ccccc3N=C(SCC(=O)Nc3ccc(F)cc3)N2C1=O)NCc1cccs1 (stereo unspecified) | x | -7.8% | 1.8% | -20.0% | x
Cc1cc(SCC(=O)N/N=C/c2ccc(O)c(O)c2)nc2ccccc12 | 0.5% | u | u | u | 17.5%
CCN(CCCNC(=O)CN1N=C(c2ccc(OC)cc2)CCC1=O)c1cccc(C)c1 | x | 7.2% | -28.9% | u | x
CC(/C=C/c1ccccc1)=N\NC(N)=S | 8.91µM* | 9.2% | u | u | 21.5%
COc1ccc(OCc2nnc3n2N=C(c2ccc(C)cc2)CS3)cc1 | -0.3% | -0.2% | u | 11.2µM* | 3.1%
CC(=NN=C(C)c1ccc(O)cc1)c1ccc(O)cc1 | x | 27.6% | x | x | x
COc1ccc(C2=NC(C)(C)Cc3cc(OC)c(OC)cc32)cc1 | -0.8% | -17.0% | -14.1% | 27.8% | u
CCOC(=O)/C(=C\Nc1ccccc1C(F)(F)F)Sc1ncc(C(F)(F)F)cc1Cl | -0.1% | 2.8% | 4.1% | -9.4% | -4.4%
Cn1c(NC(=O)c2ccccc2)cc(=O)n(C)c1=O | 1.0% | 3.0% | 1.9% | -15.1% | 1.1%
CCc1c(C)sc2c1CCN(Cc1ccccc1F)C2c1ccccc1 (stereo unspecified) | x | -1.9% | x | -1.3% | x
C[n+]1c(-c2ccccc2)cc2c(=Cc3ccc([N+](=O)[O-])cc3)c3ccccc3n21 | x | 10µM* | x | x | x
C/C(=C(/CCO)SS/C(CCO)=C(\C)N(C=O)Cc1cnc(C)nc1N)N(C=O)Cc1cnc(C)nc1N | x | 6.6% | x | x | x
O=C(O)Cc1cccc(-c2cc(CCCCCCc3ccc(O[C@H]4O[C@H](CO)[C@@H](O)[C@H](O)[C@@H]4O)c(-c4cccc(CC(=O)O)c4)c3)ccc2O[C@H]2O[C@H](CO)[C@@H](O)[C@H](O)[C@@H]2O)c1 | x | 14.0% | x | x | x
COc1ccc(C2=Nn3c(nnc3-c3ccccc3F)SC2)cc1OC1CCCC1 | -0.5% | 11.9% | 5.8µM* | x | x
CC(C)c1ccc(CNCCSc2nnnn2C)cc1 | x | 7.6% | x | -8.2% | x
COC(=O)CSc1nc(N)c(C#N)c(-c2ccc(O)cc2)c1C#N | -0.3% | 11.2µM* | 0.0% | -11.3% | x
O=C(O)C1=NN(c2cc(Cl)c(S(=O)(=O)O)cc2Cl)C(=O)C1 | x | 1.12µM* | x | x | x
Cc1cc(C)cc(NC(=S)NC(=O)C2CC2)c1 | -1.5% | -9.9% | -0.2% | -21.2% | -0.3%
COc1cc(/C=C/C(=O)OCC(=O)c2ccc(OC(F)F)cc2)ccc1O | 0.0% | 11.2µM* | 2.9% | x | x
